Source: publication PMC7862700, “An all-to-all approach to the identification of sequence-specific readers for epigenetic DNA modifications on cytosine”

Assays:
Test in all cases: DAPPL (digital affinity profiling via proximity ligation, sequencing); 10 mM Tris-HCl pH 7.5, 50 mM NaCl, 1 mM DTT, 4% glycerol, room temperature, 30 min; GST-TFs on glutathione beads, 16-mer random dsDNA library, 0.1% formaldehyde crosslink after washing; high values mean tight binding
FLI1 = target: T1, FLI1 (Homo sapiens, UniProt Q01543 1-452); details: protein: recombinant; tags: N-terminal GST; dsDNA, one strand shown
T1 sequence: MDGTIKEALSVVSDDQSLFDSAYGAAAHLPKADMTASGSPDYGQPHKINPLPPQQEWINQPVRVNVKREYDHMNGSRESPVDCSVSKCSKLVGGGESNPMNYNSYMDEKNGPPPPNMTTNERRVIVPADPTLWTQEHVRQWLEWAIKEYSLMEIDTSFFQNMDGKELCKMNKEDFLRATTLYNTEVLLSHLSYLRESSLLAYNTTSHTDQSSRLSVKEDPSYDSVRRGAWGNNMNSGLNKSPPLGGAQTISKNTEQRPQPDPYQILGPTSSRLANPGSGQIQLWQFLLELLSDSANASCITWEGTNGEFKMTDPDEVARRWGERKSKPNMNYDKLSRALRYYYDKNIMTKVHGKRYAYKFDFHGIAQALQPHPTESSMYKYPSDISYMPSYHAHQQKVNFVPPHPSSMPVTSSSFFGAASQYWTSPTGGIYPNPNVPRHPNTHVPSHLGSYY
Summary of the method: (§1)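 Pools of DNA-barcoded human transcription factors, expressed in yeast as GST fusions on glutathione beads and combined with a tag-only sample, were incubated with 200 nmole of a 16-mer random double-stranded DNA library. Incubation took 30 min at room temperature in Tris/NaCl/DTT/glycerol buffer and was followed by washing, 0.1% formaldehyde crosslinking, proximity ligation (BsaI/T4 ligase, 1 h, 37 °C), PCR amplification and sequencing on an Illumina NextSeq500. Binding signal is the ratio of a hexamer's read frequency for a factor to its frequency for the tag-only sample.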

ELK1 = target: T2, ELK1 (Homo sapiens, UniProt P19419 1-428); details: protein: recombinant; tags: N-terminal GST; dsDNA, one strand shown
T2 sequence: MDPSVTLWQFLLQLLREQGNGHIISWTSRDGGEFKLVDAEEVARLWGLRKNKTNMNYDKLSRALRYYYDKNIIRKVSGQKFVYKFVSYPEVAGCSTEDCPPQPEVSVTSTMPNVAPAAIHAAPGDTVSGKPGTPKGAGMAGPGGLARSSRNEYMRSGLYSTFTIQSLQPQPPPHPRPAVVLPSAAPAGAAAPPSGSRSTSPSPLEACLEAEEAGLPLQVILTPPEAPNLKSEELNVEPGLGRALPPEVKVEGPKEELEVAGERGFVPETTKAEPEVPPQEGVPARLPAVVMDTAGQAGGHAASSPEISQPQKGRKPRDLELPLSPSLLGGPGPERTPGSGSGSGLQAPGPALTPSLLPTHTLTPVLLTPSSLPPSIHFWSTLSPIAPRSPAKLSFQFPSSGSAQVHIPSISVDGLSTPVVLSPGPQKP
Summary of the method: as §1

GABPA = target: T3, GABPA (Homo sapiens, UniProt Q06546 1-454); details: protein: recombinant; tags: N-terminal GST; dsDNA, one strand shown
T3 sequence: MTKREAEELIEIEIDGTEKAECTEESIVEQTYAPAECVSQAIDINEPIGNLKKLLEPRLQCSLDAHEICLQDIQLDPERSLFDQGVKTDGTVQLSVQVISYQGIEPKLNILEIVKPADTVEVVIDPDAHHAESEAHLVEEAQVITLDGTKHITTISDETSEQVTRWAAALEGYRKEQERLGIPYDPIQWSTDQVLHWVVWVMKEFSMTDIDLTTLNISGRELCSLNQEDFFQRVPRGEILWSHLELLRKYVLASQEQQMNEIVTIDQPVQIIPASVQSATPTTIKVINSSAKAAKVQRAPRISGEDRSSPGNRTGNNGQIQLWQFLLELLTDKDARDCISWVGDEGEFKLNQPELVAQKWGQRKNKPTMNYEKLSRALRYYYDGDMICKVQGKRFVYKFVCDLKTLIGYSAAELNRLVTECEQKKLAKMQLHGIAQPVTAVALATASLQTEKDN
Summary of the method: as §1

ERG = target: T4, ERG (Homo sapiens, UniProt P11308 1-479); details: protein: recombinant; tags: N-terminal GST; dsDNA, one strand shown
T4 sequence: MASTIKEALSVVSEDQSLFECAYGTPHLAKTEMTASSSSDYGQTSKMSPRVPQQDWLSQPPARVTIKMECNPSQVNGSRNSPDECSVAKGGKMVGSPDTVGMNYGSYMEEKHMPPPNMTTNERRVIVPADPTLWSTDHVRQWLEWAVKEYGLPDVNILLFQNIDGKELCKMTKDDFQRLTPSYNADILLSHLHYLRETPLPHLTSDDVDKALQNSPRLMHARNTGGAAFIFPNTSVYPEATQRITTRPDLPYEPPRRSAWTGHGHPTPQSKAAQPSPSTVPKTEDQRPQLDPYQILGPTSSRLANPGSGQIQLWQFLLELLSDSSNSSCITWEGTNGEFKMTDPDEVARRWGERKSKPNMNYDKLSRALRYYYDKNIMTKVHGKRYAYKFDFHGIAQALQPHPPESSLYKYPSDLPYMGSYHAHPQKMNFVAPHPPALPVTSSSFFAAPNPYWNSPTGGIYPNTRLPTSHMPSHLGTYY
Summary of the method: as §1

ELF1 = ELF1 (Homo sapiens, UniProt P32519 1-619); details: protein: recombinant; tags: N-terminal GST; dsDNA, one strand shown
Sequence of ELF1 (P32519 whole entry): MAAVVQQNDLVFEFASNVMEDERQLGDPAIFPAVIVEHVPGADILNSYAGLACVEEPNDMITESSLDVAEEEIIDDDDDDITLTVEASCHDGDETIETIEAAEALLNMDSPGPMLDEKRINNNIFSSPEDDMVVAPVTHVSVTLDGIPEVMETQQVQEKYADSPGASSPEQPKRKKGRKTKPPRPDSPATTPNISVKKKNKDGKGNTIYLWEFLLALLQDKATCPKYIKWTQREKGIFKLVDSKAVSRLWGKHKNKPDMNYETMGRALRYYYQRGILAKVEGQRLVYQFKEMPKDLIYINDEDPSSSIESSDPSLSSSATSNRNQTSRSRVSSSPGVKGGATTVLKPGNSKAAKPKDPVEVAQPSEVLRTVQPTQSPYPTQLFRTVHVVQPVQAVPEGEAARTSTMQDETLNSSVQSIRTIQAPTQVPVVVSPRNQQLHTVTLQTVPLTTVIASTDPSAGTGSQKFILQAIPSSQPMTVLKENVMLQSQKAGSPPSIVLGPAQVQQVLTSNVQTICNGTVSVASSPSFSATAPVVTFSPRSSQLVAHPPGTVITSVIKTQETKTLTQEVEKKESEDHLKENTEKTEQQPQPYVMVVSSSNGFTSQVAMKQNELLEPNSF
Summary of the method: as §1

EHF = target: T5, EHF (Homo sapiens, UniProt Q9NZC4 1-300); details: protein: recombinant; tags: N-terminal GST; dsDNA, one strand shown
T5 sequence: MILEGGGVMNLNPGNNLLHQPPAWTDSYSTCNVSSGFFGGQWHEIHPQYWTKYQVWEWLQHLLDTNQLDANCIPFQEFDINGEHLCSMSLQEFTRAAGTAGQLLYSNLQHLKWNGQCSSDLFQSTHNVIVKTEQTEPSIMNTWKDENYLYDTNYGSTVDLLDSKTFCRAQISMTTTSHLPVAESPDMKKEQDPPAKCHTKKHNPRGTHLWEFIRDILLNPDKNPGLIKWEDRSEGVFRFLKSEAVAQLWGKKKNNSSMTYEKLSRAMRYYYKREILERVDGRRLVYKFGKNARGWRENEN
Summary of the method: as §1

SPI1 = SPI1 (Homo sapiens, UniProt P17947 1-270); details: protein: recombinant; tags: N-terminal GST; dsDNA, one strand shown
Summary of the method: as §1

SPIB = SPIB (Homo sapiens, UniProt Q01892 1-262); details: protein: recombinant; tags: N-terminal GST; dsDNA, one strand shown
Sequence of SPIB (Q01892 whole entry): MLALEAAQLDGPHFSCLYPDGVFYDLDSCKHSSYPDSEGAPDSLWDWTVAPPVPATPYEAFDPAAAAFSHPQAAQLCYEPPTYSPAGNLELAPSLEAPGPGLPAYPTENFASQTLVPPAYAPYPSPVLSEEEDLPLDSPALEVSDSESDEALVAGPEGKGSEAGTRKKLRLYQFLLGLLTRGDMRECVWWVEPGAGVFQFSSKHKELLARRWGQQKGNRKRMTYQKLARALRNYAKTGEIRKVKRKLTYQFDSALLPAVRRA
Summary of the method: as §1

ELK3 = target: T6, ELK3 (Homo sapiens, UniProt P41970 1-407); details: protein: recombinant; tags: N-terminal GST; dsDNA, one strand shown
T6 sequence: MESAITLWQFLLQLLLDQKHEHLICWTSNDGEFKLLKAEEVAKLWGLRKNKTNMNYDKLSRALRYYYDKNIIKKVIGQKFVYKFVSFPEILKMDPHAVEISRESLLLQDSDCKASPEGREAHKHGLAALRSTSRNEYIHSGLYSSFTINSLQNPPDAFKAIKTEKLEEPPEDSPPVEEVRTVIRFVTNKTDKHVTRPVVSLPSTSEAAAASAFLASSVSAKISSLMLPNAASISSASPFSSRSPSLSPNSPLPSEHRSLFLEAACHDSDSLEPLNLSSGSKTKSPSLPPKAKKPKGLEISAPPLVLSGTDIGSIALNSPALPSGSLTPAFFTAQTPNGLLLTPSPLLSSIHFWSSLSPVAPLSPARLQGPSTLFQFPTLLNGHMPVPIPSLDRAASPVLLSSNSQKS
Summary of the method: as §1

FEV = target: T7, FEV (Homo sapiens, UniProt Q99581 1-238); details: protein: recombinant; tags: N-terminal GST; dsDNA, one strand shown
T7 sequence: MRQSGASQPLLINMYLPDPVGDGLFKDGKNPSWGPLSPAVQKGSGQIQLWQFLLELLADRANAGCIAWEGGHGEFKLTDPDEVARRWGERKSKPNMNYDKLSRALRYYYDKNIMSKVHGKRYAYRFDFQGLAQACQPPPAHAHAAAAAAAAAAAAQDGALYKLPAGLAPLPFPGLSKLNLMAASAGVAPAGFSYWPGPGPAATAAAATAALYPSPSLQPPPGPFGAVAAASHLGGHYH
Summary of the method: as §1

ETV5 = ETV5 (Homo sapiens, UniProt P41161 1-510); details: protein: recombinant; tags: N-terminal GST; dsDNA, one strand shown
Sequence of ETV5 (P41161 whole entry): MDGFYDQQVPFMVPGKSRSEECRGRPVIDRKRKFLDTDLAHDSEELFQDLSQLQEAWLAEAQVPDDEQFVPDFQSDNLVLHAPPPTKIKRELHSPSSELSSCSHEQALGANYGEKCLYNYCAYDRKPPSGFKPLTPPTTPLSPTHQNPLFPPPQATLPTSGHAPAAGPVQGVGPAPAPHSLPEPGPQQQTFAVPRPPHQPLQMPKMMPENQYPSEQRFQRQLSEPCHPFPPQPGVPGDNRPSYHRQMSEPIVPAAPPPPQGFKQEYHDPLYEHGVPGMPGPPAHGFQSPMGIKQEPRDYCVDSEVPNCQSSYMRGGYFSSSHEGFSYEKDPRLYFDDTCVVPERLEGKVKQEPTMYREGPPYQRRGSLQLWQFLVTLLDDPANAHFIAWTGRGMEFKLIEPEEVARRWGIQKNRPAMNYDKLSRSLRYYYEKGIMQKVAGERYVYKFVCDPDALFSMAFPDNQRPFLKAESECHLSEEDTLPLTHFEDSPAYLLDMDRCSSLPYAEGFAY
Summary of the method: as §1

HSF1 = HSF1 (Homo sapiens, UniProt Q00613 1-529); details: protein: recombinant; tags: N-terminal GST; chain copies: 3; dsDNA, one strand shown
Sequence of HSF1 (Q00613 whole entry): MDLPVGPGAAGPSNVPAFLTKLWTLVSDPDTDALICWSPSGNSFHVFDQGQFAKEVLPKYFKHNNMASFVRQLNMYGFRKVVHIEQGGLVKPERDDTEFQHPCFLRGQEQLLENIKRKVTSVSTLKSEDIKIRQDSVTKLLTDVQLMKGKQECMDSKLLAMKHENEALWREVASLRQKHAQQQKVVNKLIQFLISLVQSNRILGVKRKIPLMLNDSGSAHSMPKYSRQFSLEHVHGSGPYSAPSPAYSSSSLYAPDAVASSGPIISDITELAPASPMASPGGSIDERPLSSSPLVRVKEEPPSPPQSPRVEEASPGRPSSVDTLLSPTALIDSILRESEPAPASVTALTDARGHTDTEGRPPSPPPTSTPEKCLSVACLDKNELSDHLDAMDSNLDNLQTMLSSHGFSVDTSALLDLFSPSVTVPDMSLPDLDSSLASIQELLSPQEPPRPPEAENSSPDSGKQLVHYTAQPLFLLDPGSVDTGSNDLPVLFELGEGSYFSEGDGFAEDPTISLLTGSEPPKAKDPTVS
Summary of the method: as §1

SPIC = target: T8, SPIC (Homo sapiens, UniProt Q8N5J4 1-248); details: protein: recombinant; tags: N-terminal GST; dsDNA, one strand shown
T8 sequence: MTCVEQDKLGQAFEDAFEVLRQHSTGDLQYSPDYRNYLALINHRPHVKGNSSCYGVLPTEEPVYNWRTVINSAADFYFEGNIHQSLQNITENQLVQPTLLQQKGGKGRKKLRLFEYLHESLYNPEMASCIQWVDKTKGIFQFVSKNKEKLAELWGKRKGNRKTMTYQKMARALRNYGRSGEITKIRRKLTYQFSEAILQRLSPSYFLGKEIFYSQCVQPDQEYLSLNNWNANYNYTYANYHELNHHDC
Summary of the method: as §1

ELF4 = ELF4 (Homo sapiens, UniProt Q99607 1-663); details: protein: recombinant; tags: N-terminal GST; dsDNA, one strand shown
Sequence of ELF4 (Q99607 whole entry): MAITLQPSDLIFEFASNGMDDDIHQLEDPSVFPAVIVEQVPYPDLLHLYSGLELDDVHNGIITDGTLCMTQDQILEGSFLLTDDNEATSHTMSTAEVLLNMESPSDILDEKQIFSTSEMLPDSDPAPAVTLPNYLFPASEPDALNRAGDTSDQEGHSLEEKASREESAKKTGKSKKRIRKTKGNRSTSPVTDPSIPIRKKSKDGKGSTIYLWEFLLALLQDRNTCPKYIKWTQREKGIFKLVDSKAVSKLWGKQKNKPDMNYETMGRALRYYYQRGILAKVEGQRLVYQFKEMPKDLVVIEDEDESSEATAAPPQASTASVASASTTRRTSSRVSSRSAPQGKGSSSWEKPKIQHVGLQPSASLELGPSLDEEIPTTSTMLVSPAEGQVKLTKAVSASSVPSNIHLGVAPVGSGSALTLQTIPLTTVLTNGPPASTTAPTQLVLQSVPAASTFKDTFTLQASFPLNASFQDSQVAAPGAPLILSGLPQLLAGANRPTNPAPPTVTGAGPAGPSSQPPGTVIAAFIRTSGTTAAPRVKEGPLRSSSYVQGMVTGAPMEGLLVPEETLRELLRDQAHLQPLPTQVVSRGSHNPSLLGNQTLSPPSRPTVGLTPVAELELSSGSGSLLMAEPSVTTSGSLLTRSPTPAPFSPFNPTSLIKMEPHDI
Summary of the method: as §1

ELK4 = target: T9, ELK4 (Homo sapiens, UniProt P28324-2 1-405); details: protein: recombinant; tags: N-terminal GST; dsDNA, one strand shown
T9 sequence: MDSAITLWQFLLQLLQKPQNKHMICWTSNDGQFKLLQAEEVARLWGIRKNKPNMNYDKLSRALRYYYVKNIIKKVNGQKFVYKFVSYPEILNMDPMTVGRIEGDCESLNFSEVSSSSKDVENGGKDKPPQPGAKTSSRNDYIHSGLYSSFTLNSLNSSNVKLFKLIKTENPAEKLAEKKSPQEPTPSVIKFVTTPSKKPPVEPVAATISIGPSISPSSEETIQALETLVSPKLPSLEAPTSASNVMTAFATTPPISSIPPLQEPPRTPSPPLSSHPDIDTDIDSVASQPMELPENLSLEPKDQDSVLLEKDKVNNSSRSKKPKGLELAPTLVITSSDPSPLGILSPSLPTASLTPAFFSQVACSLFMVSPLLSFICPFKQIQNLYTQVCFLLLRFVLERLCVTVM
Summary of the method: as §1

ETV2 = target: T10, ETV2 (Homo sapiens, UniProt O00321 1-342); details: protein: recombinant; tags: N-terminal GST; dsDNA, one strand shown
T10 sequence: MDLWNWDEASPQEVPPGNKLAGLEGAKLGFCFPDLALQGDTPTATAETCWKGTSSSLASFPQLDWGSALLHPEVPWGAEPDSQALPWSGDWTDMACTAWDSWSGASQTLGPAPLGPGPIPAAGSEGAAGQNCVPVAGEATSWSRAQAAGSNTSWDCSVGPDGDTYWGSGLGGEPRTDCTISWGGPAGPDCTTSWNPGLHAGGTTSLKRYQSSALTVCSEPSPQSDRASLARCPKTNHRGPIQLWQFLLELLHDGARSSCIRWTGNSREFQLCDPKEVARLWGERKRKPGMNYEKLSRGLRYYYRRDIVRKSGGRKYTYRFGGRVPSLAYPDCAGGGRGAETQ
Summary of the method: as §1

ELF3 = target: T11, ELF3 (Homo sapiens, UniProt P78545 1-371); details: protein: recombinant; tags: N-terminal GST; dsDNA, one strand shown
T11 sequence: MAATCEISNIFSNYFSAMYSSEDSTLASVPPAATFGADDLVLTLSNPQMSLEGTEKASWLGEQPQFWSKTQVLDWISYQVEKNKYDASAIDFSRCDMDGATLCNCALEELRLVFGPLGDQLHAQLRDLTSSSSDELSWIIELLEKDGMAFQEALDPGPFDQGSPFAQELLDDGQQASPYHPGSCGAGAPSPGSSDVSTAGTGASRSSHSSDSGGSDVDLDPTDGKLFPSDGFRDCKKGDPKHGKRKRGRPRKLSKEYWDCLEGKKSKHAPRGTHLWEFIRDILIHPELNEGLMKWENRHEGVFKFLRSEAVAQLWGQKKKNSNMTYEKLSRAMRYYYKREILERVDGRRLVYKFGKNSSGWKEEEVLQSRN
Summary of the method: as §1

CRX = CRX (Homo sapiens, UniProt O43186 1-299); details: protein: recombinant; tags: N-terminal GST; dsDNA, one strand shown
Sequence of CRX (O43186 whole entry): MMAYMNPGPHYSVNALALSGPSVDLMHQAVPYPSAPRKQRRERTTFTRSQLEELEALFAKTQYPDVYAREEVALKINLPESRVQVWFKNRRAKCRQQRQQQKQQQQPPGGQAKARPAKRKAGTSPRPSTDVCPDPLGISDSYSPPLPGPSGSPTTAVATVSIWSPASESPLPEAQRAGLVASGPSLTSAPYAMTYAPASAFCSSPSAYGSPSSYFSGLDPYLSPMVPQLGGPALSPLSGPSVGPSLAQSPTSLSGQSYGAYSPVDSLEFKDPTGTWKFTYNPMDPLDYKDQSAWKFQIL
Summary of the method: as §1

ETV1 = ETV1 (Homo sapiens, UniProt P50549 1-477); details: protein: recombinant; tags: N-terminal GST; dsDNA, one strand shown
Sequence of ETV1 (P50549 whole entry): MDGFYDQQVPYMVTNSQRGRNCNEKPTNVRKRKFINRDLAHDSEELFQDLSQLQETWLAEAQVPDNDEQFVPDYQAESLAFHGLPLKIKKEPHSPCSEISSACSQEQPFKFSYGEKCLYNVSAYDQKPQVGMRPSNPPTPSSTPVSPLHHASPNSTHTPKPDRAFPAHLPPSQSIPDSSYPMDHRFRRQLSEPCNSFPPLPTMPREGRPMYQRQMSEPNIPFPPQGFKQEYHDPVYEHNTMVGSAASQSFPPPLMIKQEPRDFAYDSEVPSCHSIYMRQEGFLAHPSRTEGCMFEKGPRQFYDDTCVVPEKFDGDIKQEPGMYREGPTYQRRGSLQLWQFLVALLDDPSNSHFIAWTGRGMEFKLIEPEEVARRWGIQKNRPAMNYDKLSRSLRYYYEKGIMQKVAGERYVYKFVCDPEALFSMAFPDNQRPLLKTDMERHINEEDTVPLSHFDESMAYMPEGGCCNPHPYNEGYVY
Summary of the method: as §1

With GCGCTT the binding signal (FLI1) was 1.31 fold enrichment (6-mer frequency, TF over GST control), the binding signal (ELK1) was 1.36 fold enrichment (6-mer frequency, TF over GST control) and the binding signal (GABPA) was 1.32 fold enrichment (6-mer frequency, TF over GST control). For the same sequence, the binding signal (ERG) was 1.24 fold enrichment (6-mer frequency, TF over GST control), the binding signal (ELF1) was 1.31 fold enrichment (6-mer frequency, TF over GST control) and the binding signal (EHF) was 1.31 fold enrichment (6-mer frequency, TF over GST control). The binding signal (SPI1) was 1.2 fold enrichment (6-mer frequency, TF over GST control), the binding signal (SPIB) was 1.45 fold enrichment (6-mer frequency, TF over GST control) and the binding signal (ELK3) was 1.31 fold enrichment (6-mer frequency, TF over GST control). For the same sequence, the binding signal (FEV) was 1.37 fold enrichment (6-mer frequency, TF over GST control), the binding signal (ETV5) was 1.29 fold enrichment (6-mer frequency, TF over GST control) and the binding signal (HSF1) was 1.16 fold enrichment (6-mer frequency, TF over GST control). For the same sequence, the binding signal (SPIC) was 1.26 fold enrichment (6-mer frequency, TF over GST control), the binding signal (ELF4) was 1.24 fold enrichment (6-mer frequency, TF over GST control) and the binding signal (ELK4) was 1.36 fold enrichment (6-mer frequency, TF over GST control). The binding signal (ETV2) was 1.12 fold enrichment (6-mer frequency, TF over GST control), the binding signal (ELF3) was 1.04 fold enrichment (6-mer frequency, TF over GST control) and the binding signal (CRX) was 1.39 fold enrichment (6-mer frequency, TF over GST control). For the same sequence, the binding signal (ETV1) was 1.3 fold enrichment (6-mer frequency, TF over GST control).
